Outcome data for 35 compounds are collected here from PubChem BioAssay AID2783 (National Center for Advancing Translational Sciences (NCATS), 2010).

Inconclusive results are not listed. Activity calls are given as the source filed them. The call rests on the fitted dose curve; in most records, active means well fitted inhibition curve with a large enough effect in the polarisation, with a control signal flat (not every such curve was filed as active); inconclusive means small, poorly fitted or top-dose-only effect, or effect the other way, or a change in a side signal; inactive means no such curve, though single readings can be large or run the other way; the % refers to the polarisation.

Chain of Menin (Homo sapiens) (O00255 whole entry, looked up): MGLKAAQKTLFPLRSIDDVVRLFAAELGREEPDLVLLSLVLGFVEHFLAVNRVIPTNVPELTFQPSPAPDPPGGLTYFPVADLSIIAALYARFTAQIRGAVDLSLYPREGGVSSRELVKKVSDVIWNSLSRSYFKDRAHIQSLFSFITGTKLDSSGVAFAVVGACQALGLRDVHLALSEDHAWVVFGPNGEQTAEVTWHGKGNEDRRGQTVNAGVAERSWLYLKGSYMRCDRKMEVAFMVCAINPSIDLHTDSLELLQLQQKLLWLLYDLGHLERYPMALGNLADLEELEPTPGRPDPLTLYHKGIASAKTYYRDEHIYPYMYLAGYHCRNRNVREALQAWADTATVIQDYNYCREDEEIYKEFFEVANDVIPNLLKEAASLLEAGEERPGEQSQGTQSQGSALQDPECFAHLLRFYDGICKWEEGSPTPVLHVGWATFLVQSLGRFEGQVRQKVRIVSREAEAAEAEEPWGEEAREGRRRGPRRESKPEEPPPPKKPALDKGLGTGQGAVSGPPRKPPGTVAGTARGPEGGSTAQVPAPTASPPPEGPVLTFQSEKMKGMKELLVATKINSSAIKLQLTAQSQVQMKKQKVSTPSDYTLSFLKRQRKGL

The assay concerns the target Menin (Homo sapiens) (UniProt O00255). The experiment in a line: Confirmation of Inhibitors Targeting the Menin-MLL Interaction in MLL Related Leukemias: Competition With Fluorescein Labeled MLL-derived Peptide. The conditions noted are these: Fluorescence polarization, fluorescein-MLL peptide displacement from menin; series mostly up to 100 µM.
For the compound `Cc1nc(N2CCN(C)CC2)c2c3c(sc2n1)CCCC3`, the compound was classed as inactive. For `O=C(C1=C(O)C(=O)N(CCN2CCOCC2)C1c1cccc(Br)c1)c1cccs1` (stereo not given) the value was “inactive”; for `Cc1cc2c(c(=O)n1Cc1ccccc1)C1O[C@](c3ccsc3)(Cc3cc(C#N)ccc31)O2`, “inactive”. In the case of `CN1CCN(CC(=O)c2ccccc2F)CC1` it was “inactive”; in that of `c1ccc2c(c1)NCC1CCCN21` (stereo not given), “inactive”; in that of `CCOC(=O)N1CCN(Cc2nnc(-c3ccccc3C)o2)CC1`, “inactive”.

In the case of `O=C(Cn1nc(-c2ccccc2)ccc1=O)N1CCCCC1`, the outcome was inactive. `COc1ccc(C2Nc3ccc4ccccc4c3-c3c2c(=O)oc2ccccc32)cc1` (stereo not given): the compound was classed as inactive. Take `COC(=O)c1ccccc1NC1=C/C(=N\S(=O)(=O)c2ccc(C(=O)O)cc2)c2ccccc2C1=O`: the compound was called inactive. Consider `Cn1c(=O)[nH]c(=O)c2c1nc(Br)n2CCSc1nc2ccccc2o1`, for which the compound was called inactive. `COc1ccc(-c2cc(=O)c3c(O)cc(O)c(-c4cc(-c5cc(=O)c6c(O)cc(OC)cc6o5)ccc4OC)c3o2)cc1`: the compound was called inactive. On to `COc1cccc(C(=O)/C=C/Nc2ccc(S(=O)(=O)Nc3ccc(C(C)=O)cc3)cc2)c1`, for which the compound was classed as inactive. In the case of `COc1ccc(CNC(=O)C(c2ccc(O)cc2)N(Cc2ccco2)C(=O)c2snc(C(N)=O)c2N)cc1` (stereo not given), the result was inactive.

As for `CCOC(=O)N1CCN(C(=O)c2oc3ccc(S(=O)(=O)N(CC)CC)cc3c2C)CC1`, the compound was called inactive. In the case of `O=C(CSc1nnnn1-c1ccc(O)cc1)N1N=C(c2ccc3ccccc3c2)CC1c1ccccc1` (stereo not given), the result was inactive. As for `O=C(c1cc(F)c(F)cc1Cl)N1CCN(c2ncccn2)CC1`, the result was inactive. For `CSC[C@@H]1NC(=S)N(c2ccc(C)cc2)C1=O` the value was “inactive”; for `CC(C)Sc1nc(N2CCOCC2)c2c3c(sc2n1)COC(C)(C)C3`, “inactive”; for `O=C(CC(=O)c1ccccc1)Nc1cc(C(F)(F)F)ccc1Cl`, “inactive”. For `COc1cc(/C=C2/C(=O)N(c3ccc(Br)cc3)N=C2C)cc(OC)c1OC` the value was “inactive”; for `CCC(=O)NC(=S)Nc1ccc(-c2nc3ccc(C)cc3s2)cc1`, “inactive”. For `COCCNC(=O)C(OC(=O)c1nsc(Cl)c1Cl)C(C)C` (stereo not given) the value was “inactive”. Regarding `COc1ccccc1C(=O)Nc1ccccc1SC(=O)c1ccccc1OC`, the compound was called inactive. For `COc1ccc(/C=C(\C#N)C(=O)NCc2ccccc2)cc1`, the result was inactive. Take `COc1ccc(CN2CCN(C(C)C(=O)N(C)Cc3cccc(F)c3)CC2)cc1OC` (stereo not given): the compound was called inactive. In the case of `CCc1nnc(NC(=O)C2(C)COC(c3ccc(OC)cc3)OC2)s1` (stereo not given) it was “inactive”. For the compound `CC(=O)c1cccc(NS(=O)(=O)c2ccc(N/C=C\C(=O)c3ccc(F)cc3)cc2)c1`, the compound was called inactive. In the case of `COc1ccc2[nH]c(=O)c(CN(Cc3cccs3)C(=S)Nc3cccc(C)c3)cc2c1` it was “inactive”.

As for `CCCOc1ccc(C(=O)N2CCN(Cc3ccc4c(c3)OCO4)CC2)cc1`, the outcome was inactive. In the case of `CCCNC(=O)c1ccc2c(=O)c(O)c(C)[nH]c2c1` it was “inactive”. Consider `COc1ccc(NC(=O)NC2(C(=O)N3CCOCC3)CCCCC2)cc1`, for which the compound was classed as inactive. For `CCC(=O)NC(=S)Nc1ccc(NC(=S)NC(=O)c2ccc(C)cc2)cc1` the value was “inactive”.

On to `Cc1cc2ccccc2nc1SCC(=O)Nc1nc(-c2ccccc2)cs1`, for which the outcome was inactive. As for `C=CCN(CC=C)S(=O)(=O)c1ccc(NC(=S)NC(=O)/C=C/c2cccc3ccccc23)cc1`, the compound was classed as inactive.

For the compound `Cc1nc(C)c(-c2ccc(SCc3ccccc3F)nn2)s1`, the compound was called inactive.
